Assay results: the supplement of paper PMC12067926
A number with no mark means an inactive call.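 How the source made its calls: active = growth AUC significantly below the DMSO wells by Dunnett test; inactive = the rest.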

Test system: Bacillus 1 (Bacillus foraminis)
Assay: relative growth (AUC of 72 h growth curve relative to DMSO control, dAUC) (ratio); higher = more growth (less inhibition), active = hit call of the paper
Details: 20 µM
Protocol: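 Environmental bacterial isolates (Iceland stream sediment and Silwood Park soil) and whole stream-sediment communities were grown in LB from a 1:100 dilution with each pesticide at 20 µM (1% DMSO). A600 was read hourly for 72 h and the area under a spline-fitted growth curve (AUC) was computed. dAUC is the mean AUC of 3 biological replicates divided by the mean AUC of the DMSO controls. Significance was tested by Dunnett's test against the DMSO control.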

How did the relative growth turn out when `COC(=O)NC(=S)Nc1ccccc1NC(=S)NC(=O)OC` was run?
Its relative growth is 0.942.

Which relative growth does the source give for `O=[N+]([O-])c1cc(C(F)(F)F)c(Cl)c([N+](=O)[O-])c1Nc1ncc(C(F)(F)F)cc1Cl` here?
The relative growth was 0.0375 (active).

Which relative growth does the source give for `CCOc1ccc(C(C)(C)COCc2cccc(Oc3ccccc3)c2)cc1` here?
Its relative growth is 0.954.

For `O=C1C2(Cl)C3(Cl)C4(Cl)C(Cl)(Cl)C5(Cl)C3(Cl)C1(Cl)C5(Cl)C24Cl` (configuration not stated), which relative growth is on record?
The relative growth was 0.959.

With `COC(=O)N(OC)c1ccccc1COc1ccn(-c2ccc(Cl)cc2)n1` as the molecule, how does the relative growth read?
The relative growth was 1.06.

`C#CCN1C(=O)COc2cc(F)c(N3C(=O)C4=C(CCCC4)C3=O)cc21` was tested. Which relative growth did it give?
The relative growth was 1.14.

Which relative growth does the source give for `Cc1cc(C)c(C2=C(OC(=O)CC(C)(C)C)C3(CCCC3)OC2=O)c(C)c1` here?
Its relative growth is 0.993.

`CC(Oc1ccc(Oc2ncc(C(F)(F)F)cc2Cl)cc1)C(=O)O` (configuration not stated) was tested. Which relative growth did it give?
Its relative growth is 1.

For `O=C1C2CC=CCC2C(=O)N1SC(Cl)(Cl)Cl` (configuration not stated), which relative growth is on record?
The relative growth was 0.939.

With `CC[C@H](C)[C@H]1O[C@]2(C=C[C@@H]1C)C[C@@H]1C[C@@H](C/C=C(\C)[C@@H](O[C@H]3C[C@H](OC)[C@@H](O[C@H]4C[C@H](OC)[C@@H](O)[C@H](C)O4)[C@H](C)O3)[C@@H](C)/C=C/C=C3\CO[C@@H]4[C@H](O)C(C)=C[C@@H](C(=O)O1)[C@]34O)O2.CO[C@H]1C[C@H](O[C@H]2[C@H](C)O[C@@H](O[C@@H]3/C(C)=C/C[C@@H]4C[C@@H](C[C@]5(C=C[C@H](C)[C@@H](C(C)C)O5)O4)OC(=O)[C@@H]4C=C(C)[C@@H](O)[C@H]5OC/C(=C\C=C\[C@@H]3C)[C@]54O)C[C@@H]2OC)O[C@@H](C)[C@@H]1O` as the molecule, how does the relative growth read?
The relative growth was 0.944.

For `CCCN(CCOc1c(Cl)cc(Cl)cc1Cl)C(=O)n1ccnc1`, which relative growth is on record?
The relative growth was 1.07.

Which relative growth does the source give for `N#Cc1c(Cl)c(Cl)c(Cl)c(C#N)c1Cl` here?
Its relative growth is 0.955.

With `CC1(C)CON(Cc2ccccc2Cl)C1=O` as the molecule, how does the relative growth read?
The relative growth was 1.03.

For `COC(=O)Nc1nc2ccccc2[nH]1`, which relative growth is on record?
The relative growth was 1.1.

How did the relative growth turn out when `CN1COCN(Cc2cnc(Cl)s2)/C1=N\[N+](=O)[O-]` was run?
The relative growth was 1.02.

For `Cc1cccc2sc3nncn3c12`, which relative growth is on record?
The relative growth was 1.03.

With `CN/C(=N/CC1CCOC1)N[N+](=O)[O-]` (configuration not stated) as the molecule, how does the relative growth read?
Its relative growth is 1.11.

Which relative growth does the source give for `CCCCc1c(C)nc(NCC)nc1OS(=O)(=O)N(C)C` here?
The relative growth was 0.907.

How did the relative growth turn out when `CCCCCCCCCCCCNC(=N)N` was run?
Its relative growth is 0.691 (active).

Which relative growth does the source give for `C[N+]1(C)CCCCC1` here?
Its relative growth is 1.04.

With `CCOC(=O)CC(SP(=S)(OC)OC)C(=O)OCC` (configuration not stated) as the molecule, how does the relative growth read?
The relative growth was 1.05.

Which relative growth does the source give for `COP(=O)(OC)OC=C(Cl)Cl` here?
The relative growth was 0.941.

Which relative growth does the source give for `CS(=O)(=O)c1ccc(C(=O)C2C(=O)CCCC2=O)c([N+](=O)[O-])c1` here?
The relative growth was 0.961.

With `CC(C)OC(=O)Nc1cccc(Cl)c1` as the molecule, how does the relative growth read?
Its relative growth is 1.15.

For `CCC(=O)Nc1ccc(Cl)c(Cl)c1`, which relative growth is on record?
The relative growth was 0.957.

`CO/C=C(/C(=O)OC)c1ccccc1COc1cccc(C(F)(F)F)n1` was tested. Which relative growth did it give?
Its relative growth is 1.05.

For `COC(=O)c1ccccc1S(=O)(=O)NC(=O)Nc1nc(C)nc(OC)n1`, which relative growth is on record?
The relative growth was 1.05.
